Luc counter: blocks Kinase-Glo luciferase, a counter-screen artifact; Potency, µM (highest dose often 38.3 µM), inactives show at the top dose activity change, negative = inhibition, actives largely listed as inhibitors; AID 1379; Q27757; actives 0.28% (n = 200,000); Kinase-Glo luciferase, ATP luminescence, 8 min; also: % is scaled to controls: 0 for no effect and ±100 for the full control effect; nearly all actives have a fitted effect of over 60% in size
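Light output from Kinase-Glo luciferase with luciferin and 10 uM ATP in 50 mM imidazole pH 7.2, KCl, MgCl2, Tween 20, BSA; compound pin-delivered, 8-min ambient incubation, then luminescence read.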
NPC1 prom act: NPC1 promoter activation; Potency, µM (highest dose often 9.22 µM), for the others: at the top dose activation, usual class: activators; AID 485313; actives 2.4% (n = 320,000); Huh7 NPC1 promoter luciferase reporter, 24 h; also: % of control where 0% means no effect; nearly all actives have a fitted effect of over 60% in size
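Quantitative HTS used a cell-based reporter: Huh7 cells stably bearing the NPC1 promoter upstream of luciferase were treated with compounds for 24 h, and promoter activation was read as luminescence.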
Rab9 promoter act: activates the Rab9 promoter; Huh7 Rab9 promoter-luciferase reporter, luminescence, 24 h; Potency, µM (titrated, usually from 9.22 µM), without a hit: at the highest dose activation, negative = inhibition, hits mostly activators; actives 2.8% (n = 320,000); AID 485297; also: % of control where 0% means no effect; nearly all actives have a fitted effect of over 60% in size
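Using Huh7 cells stably transfected with Rab9 promoter–luciferase, compounds were incubated 24 h at 37 °C, 5% CO2; luciferase luminescence was read 10 min after reagent addition.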
SMN2 splice up: SMN2 splice variant enhancement. HEK293 SMN2-luciferase splicing reporter, luminescence, 30-36 h. Potency, µM (doses to about 46.1 µM), without a hit: top-dose activity change, positive = activation, actives largely listed as activators. actives 2.8% (n = 210,000). AID 1458; also: % of control where 0% means no effect; nearly all actives have a fitted effect of over 55% in size
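HEK293 cells carry an SMN2 […]–luciferase reporter in which exon 7 inclusion puts luciferase in frame. Cells were plated 10-12 h before compound addition, then incubated 30-36 h at 37C. ONE-Glo luminescence was read; sodium butyrate at 4.5 mM final served as control.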
FLuc counter: inhibits or activates purified firefly luciferase, miR-21 counter-screen; P08659; purified FLuc, Km substrates, luminescence inhibition; Potency, µM (series often up to 57.5 µM), inactives show top-dose activity change, negative = inhibition, actives largely listed as inhibitors; actives 6.9% (n = 360,000); AID 588342;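 also: plate controls were vehicle for no effect and reference inhibitor for full effect; nearly all actives have a fitted effect of over 55% in size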
Target sequence (P08659 whole entry, looked up): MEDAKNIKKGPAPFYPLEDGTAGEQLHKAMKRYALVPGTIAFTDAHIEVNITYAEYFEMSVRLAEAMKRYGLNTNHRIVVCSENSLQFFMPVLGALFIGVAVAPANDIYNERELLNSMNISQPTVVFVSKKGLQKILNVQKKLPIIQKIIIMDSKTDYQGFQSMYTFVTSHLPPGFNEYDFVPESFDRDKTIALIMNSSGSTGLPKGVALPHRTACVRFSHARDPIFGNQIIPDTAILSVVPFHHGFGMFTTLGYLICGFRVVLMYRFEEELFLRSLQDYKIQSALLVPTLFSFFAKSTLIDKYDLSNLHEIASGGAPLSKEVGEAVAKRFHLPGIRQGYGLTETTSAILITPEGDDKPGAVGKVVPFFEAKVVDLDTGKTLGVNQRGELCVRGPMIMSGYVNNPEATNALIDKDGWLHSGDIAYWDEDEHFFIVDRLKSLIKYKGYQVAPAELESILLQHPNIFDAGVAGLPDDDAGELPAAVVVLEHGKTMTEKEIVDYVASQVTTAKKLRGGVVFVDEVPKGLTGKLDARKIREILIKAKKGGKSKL
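Biochemical qHTS of compounds, final roughly 60 µM downward over six points, against 10 nM purified firefly luciferase using Km concentrations of substrates (10 uM D-luciferin, 10 uM ATP) in Tris acetate pH 7.5 buffer; luminescence output.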
An asterisk follows results filed as active; ? = inconclusive; . = no result shown; [ ] = remark or other dose. Sampled rows, rich in hits. Any-hit rate of the full collection: about 7.3%. Calls follow the shape of the dose curve; as a rule, active = well fitted curve in the direction sought with a large enough effect; inconclusive = small, poorly fitted or top-dose-only effect, or another doubt; inactive = no such curve, though single readings can be large; an effect the other way counts as inactive or inconclusive. Potency is read from the fitted curve at half-maximal effect.

SMILES	Luc counter	NPC1 prom act	Rab9 promoter act	SMN2 splice up	FLuc counter
COC(=O)c1ccc(N=NN2CCCCC2)cc1	1%	2.8µM*	2.2µM*	14µM*	8.5µM*
CCOC(=O)c1sc(-c2ccc(Br)cc2)cc1N	-1%	2.2µM*	2.8µM*	13µM*	4.8µM*
CC(C)N=C1NN=C(c2cccs2)CS1	?	3.2µM*	0.79µM*	11µM*	24µM*
O=C(O)c1ccc(/C=C/C(=O)c2ccc3c(c2)OCCCO3)cc1	.	?	?	.	0.076µM*
O=C1CN(c2ccccc2)C(=S)N1C(=O)c1ccc(Br)cc1	.	2.2µM*	3.2µM*	.	12µM*
CCOc1cc(C(=O)Nc2ccc(-c3nc4cc(Cl)ccc4o3)cc2)cc(OCC)c1OCC	.	.	.	-3%	-8%
CCc1nn(CC(=O)NCCC(C)C)c(=O)c2cc3occc3n12	.	.	.	1%	-3%
Cc1cc(/C=C2\NC(=S)NC2=O)c(C)n1-c1cccnc1	.	21%	?	.	9.5µM*
COc1ccc(NC(=O)CSc2nnc(NC(=O)c3ccco3)s2)cc1OC	.	4%	20%	.	21µM*
CCn1nccc1C(=O)Nc1ccc(C(=O)OC(C)C)cc1	.	?	?	.	19µM*
O=C(/C(=C/c1ccc(Cl)cc1)c1nc2ccccc2[nH]1)c1cccs1	-3%	0%	-52%	-75%	?
Nc1nc(-c2ccc(Cl)cc2)nnc1-c1ccc(Br)cc1	-3%	1.8µM*	1.1µM*	.	?
Cc1ccc(NC(=O)CSc2nnc3ccc4ccccc4n23)cc1	.	.	.	.	-2%
COc1cc(Cl)c(C)cc1NC(=O)c1nn(C)c2c1CSc1ccccc1-2	.	.	.	.	3%
O=C(c1ccc(-c2cccc(C(F)(F)F)c2)o1)N1CCOCC1	2%	24%	19%	28%	?
CC(=O)Nc1ccc(/C=C/c2nc(-c3ccccc3O)n[nH]2)cc1	.	?	3.5µM*	.	?
O=C(NC(=S)Nc1ccc([N+](=O)[O-])cc1O)C1CCCCC1	.	11%	8%	.	?
COc1ccc(C(=O)Nc2ccccc2)cc1NC(=O)c1cccs1	.	2%	-3%	.	?
COc1ccc(C2CC(=O)c3cnc4c(-c5ccccc5)c(C)nn4c3C2)c(OC)c1 (stereo not drawn)	.	.	.	-1%	-2%
COc1ccc(C(=O)Nc2ccc3c(c2)nc(CCNC(=O)c2ccco2)n3C)cc1	.	4%	30%	.	15µM*
O=C(Nc1ccc2c(c1)OCO2)c1cc(C2CC2)on1	-4%	1.6µM*	1.4µM*	11µM*	4.3µM*
Brc1ccc(-c2nnc(SCCC3OCCCO3)o2)cc1	1%	24%	23%	26%	15µM*
CCOc1ccc(NS(=O)(=O)c2ccc3c4c(cccc24)C(=O)N3)cc1	.	.	.	-31%	-17%
COc1ccc(C(=O)Nc2nc(CC(=O)NCCc3ccccc3OC)cs2)cc1	.	-6%	5%	.	2.7µM*
Nc1ccc(N=Nc2ccccc2)c(N)c1	.	.	.	28µM*	.
SMILES	Luc counter	NPC1 prom act	Rab9 promoter act	SMN2 splice up	FLuc counter
COc1ccc(Cc2nc3ccc(C(=O)NCCc4ccc(Cl)cc4)cc3o2)cc1	.	.	.	.	3%
CN(C)c1ccc(/C=N\NC(=O)c2ccc(Cn3cc(Cl)cn3)cc2)cc1	-1%	0%	2%	-13%	12µM*
COc1ccc(N(C(=O)c2ccc(Cl)cc2)S(=O)(=O)c2ccc(C)cc2)cc1	.	.	.	-4%	-2%
COc1cc([N+](=O)[O-])c2ncsc2c1	1%	0%	-6%	2%	2%
Cc1cc(C(=O)Nc2ccc(N3CCCCC3)cc2)no1	.	0.32µM*	0.28µM*	.	1.3µM*
COCc1cc(C)nc(SCC(=O)Nc2nc(C)cs2)c1C#N	.	0.63µM*	0.71µM*	.	12µM*
CC(=O)c1c(C)[nH]c(C(=O)Nc2cccc(S(=O)(=O)N3CCOCC3)c2)c1C	7%	-2%	1%	8.9µM*	-3%
CC(=O)N1c2ccccc2CC1C(=O)N1CCN(c2cccc(Cl)c2)CC1 (stereo not drawn)	.	.	.	.	-3%
COc1cc(/C=C(\C#N)c2nc3ccc(C)cc3[nH]2)c([N+](=O)[O-])cc1OC	-4%	-1%	-1%	-25%	-5%
O=C(Nc1ccn(Cc2ccccc2)n1)c1cccc(Cn2cc([N+](=O)[O-])cn2)c1	-3%	4%	4%	-13%	15µM*
COc1ccc(N(CC(=O)NC(C)c2ccccc2)S(=O)(=O)c2c(C)nn(C)c2C)cc1 (stereo not drawn)	.	.	.	-7%	-2%
COc1ccccc1S(=O)(=O)Cc1ccc(C(=O)N2CCN(c3cc(Cl)ccc3C)CC2)o1	.	.	.	3%	0%
Nc1nonc1C(=Nc1ccc(Br)cc1)NO	0%	1%	-3%	-33%	5%
O=C(c1cc(COc2ccc(F)cc2Cl)on1)N1CCCCCCC1	.	-3%	20%	.	-11%
CN(C)c1ccc(N=Cc2nc(-c3ccccc3)oc2OC(=O)c2cccc(Br)c2)cc1	0%	?	28%	16µM*	?
Cc1ccc(-c2nc3cc(Cl)ccc3o2)cc1	-1%	17%	16%	?	0.34µM*
Cc1ccc(-n2c(C)cc(-c3csc(N)n3)c2C)cc1	-4%	9%	0%	0%	11µM*
COC(=O)c1ccccc1NC(=S)NC(=O)c1ccccc1	-1%	3%	1%	2%	-9%
Cc1ccc(C(=O)/C=C/c2ccco2)c(O)c1	-1%	-2%	0%	15%	9.5µM*
COC(=O)c1c(C)[nH]c(C(C)=O)c1C	-8%	-1%	-1%	-24%	8%
Cc1ccc(C(=O)NC2CCSC2=O)cc1 (stereo not drawn)	-5%	0%	-8%	-15%	4%
Cc1cnc(C(=O)Nc2ccc(N3CCCCC3)cc2)cn1	-2%	3.5µM*	3.2µM*	11µM*	7.6µM*
Cc1cc(NC(=O)c2cccc(Oc3ccccc3)c2)n[nH]1	-7%	2.8µM*	0.89µM*	?	6.7µM*
O=C(Nc1nc2ccccc2[nH]1)c1cccc([N+](=O)[O-])c1	-7%	3.5µM*	1.4µM*	11µM*	?
COCCN(CCOC)Cc1c(O)ccc2c1O/C(=C\c1ccco1)C2=O	.	-1%	-2%	.	-5%
SMILES	Luc counter	NPC1 prom act	Rab9 promoter act	SMN2 splice up	FLuc counter
O=C(O)c1cccc(-c2ccc(/C=N/Nc3nn[nH]n3)o2)c1	-8%	10%	23%	19%	?
Cc1c(OCc2nn[nH]n2)ccc2c3c(c(=O)oc12)CCCC3	-1%	-4%	-10%	6%	21µM*
Cc1ccccc1C(=O)Nc1cccc(-c2ccc3nncn3n2)c1	1%	-3%	15%	9%	-15%
COc1ccccc1/C=C/C=N/NC(=O)c1cc(-c2ccc(C)o2)[nH]n1	.	1%	0%	.	15µM*
CCOc1ccc(S(=O)(=O)NCC(c2ccco2)S(=O)(=O)c2cccs2)cc1 (stereo not drawn)	.	.	.	.	-2%
COC(=O)[C@@]1(Cc2ccc(OC)cc2)[C@H]2c3cc(C(=O)N(C)C)n(Cc4nc5ccccc5[nH]4)c3C[C@H]2CN1C(=O)c1ccccc1	0%	.	.	-5%	.
C#CCOC(=O)[C@H](N)CC(N)=O	-5%[7.66 µM]	.	.	-12%[9.22 µM]	.

Screens from PubChem.
